Data reported in the supplement of paper PMC13380429.

What was measured:
[1] = test system: Vero E6 infected with SARS-CoV-2; assay: morphology score (similarity to uninfected cells); higher = more like uninfected cells; details: 24 h
[2] = test system: Vero E6 infected with SARS-CoV-2; assay: SARS-CoV-2 infection rate relative to infected DMSO; higher = more infection, active = 60 or less; details: 24 h

| Structure (SMILES) | morphology score [1] | SARS-CoV-2 infection rate [2] |
| --- | --- | --- |
| Nc1nc(CC(=O)Nc2ccc(CCNC[C@H](O)c3ccccc3)cc2)cs1 [mirabegron] (10 µM) | -0.0704 | 102% (inactive) |
| OCCNCCCOc1cccc(Cl)c1Cl (0.833333 µM) | 0.093 | 112% (inactive) |
| O=C1NC(=O)c2cc(Nc3ccc(F)cc3)c(Nc3ccc(F)cc3)cc21 (10 µM) | 0.329 | 77.5% (inactive) |
| Clc1ccc(C(Cn2ccnc2)OCc2ccsc2Cl)c(Cl)c1 (configuration not stated) [tioconazole] (10 µM) | -0.0375 | 106% (inactive) |
| CC(C)c1cnn2c(NCc3ccccc3)cc(NCCCCCCN)nc12 (10 µM) | 0.714 | 41% (active) |
| Oc1ccc2c3c1O[C@H]1c4[nH]c5ccccc5c4C[C@@]4(O)[C@@H](C2)N(CC2CC2)CC[C@]314 [naltrindole] (10 µM) | -0.0968 | 106% (inactive) |
| CCCCCCCCN=c1ccn(CCCCCCCCCCn2ccc(=NCCCCCCCC)cc2)cc1 [octenidine] (0.833333 µM) | -0.0145 | 108% (inactive) |
| CO[C@H]1[C@H](O)[C@@H](O)[C@@H](O)[C@H](O)[C@@H]1O [pinitol] (10 µM) | -0.0343 | 114% (inactive) |
| N#Cc1ccc(-c2ccc(S(=O)(=O)Nc3cccc(N)n3)cc2)cc1 (10 µM) | -0.0328 | 120% (inactive) |
| COC1CCN(c2cccc(-c3cc(NC(C)=O)nc(-n4nc(C)cc4C)n3)n2)CC1 (10 µM) | -0.0121 | 104% (inactive) |
| O=C(/C=C/c1c(C(=O)O)[nH]c2cc(Cl)cc(Cl)c12)Nc1ccccc1 [gavestinel] (10 µM) | 0.121 | 108% (inactive) |
| CC(=O)N[C@@H](CCC(N)=O)C(=O)O [aceglutamide] (10 µM) | -0.137 | 105% (inactive) |
| CC(C)OC(=O)OCOP(=O)(CO[C@H](C)Cn1cnc2c(N)ncnc21)OCOC(=O)OC(C)C [tenofovir-disoproxil] (10 µM) | -0.00661 | 116% (inactive) |
| CC(C)c1c2cc(-c3ccnc(N[C@H]4CC[C@H](NC5CCOCC5)CC4)n3)ccc2nn1C (0.833333 µM) | 0.108 | 90.5% (inactive) |
| CN[C@H]1CN(c2ccc3c(=O)c(C(=O)O)cn(-c4nccs4)c3n2)C[C@@H]1OC [voreloxin] (0.833333 µM) | 0.068 | 104% (inactive) |
| COc1ccc(CCO[C@@H]2CCCC[C@H]2N2CC[C@@H](O)C2)cc1OC [vernakalant] (10 µM) | 0.109 | 110% (inactive) |
| NCC(CC(=O)O)c1ccccc1 (configuration not stated) [fenigam] (10 µM) | 0.256 | 89% (inactive) |
| CN/C(=N\c1ccc(C2=NNC(=O)CC2C)cc1)NC#N (configuration not stated) [siguazodan] (10 µM) | 0.0721 | 109% (inactive) |
| CC(=O)Oc1c(C)cc(OCC(O)CNC(C)C)c(C)c1C (configuration not stated) [metipranolol] (10 µM) | -0.0461 | 108% (inactive) |
| CC(=O)OCC(=O)[C@@]12OC3(CCCC3)O[C@@H]1C[C@H]1[C@@H]3CCC4=CC(=O)C=C[C@]4(C)[C@@]3(F)[C@@H](O)C[C@@]12C [amcinonide] (10 µM) | 0.114 | 110% (inactive) |
| C[C@H]1C[C@H]2[C@@H]3CCC4=CC(=O)C=C[C@]4(C)[C@H]3C(=O)C[C@]2(C)[C@@]1(O)C(=O)CO [Betapar (Meprednisone)] (10 µM) | 0.0238 | 108% (inactive) |
| CC(C)=CCC[C@](C)(O[C@@H]1O[C@H](CO)[C@@H](O)[C@H](O)[C@H]1O)[C@H]1CC[C@]2(C)[C@@H]1[C@H](O)C[C@@H]1[C@@]3(C)CC[C@H](O[C@@H]4O[C@H](CO)[C@@H](O)[C@H](O)[C@H]4O[C@@H]4O[C@H](CO)[C@@H](O)[C@H](O)[C@H]4O)C(C)(C)[C@@H]3CC[C@]12C [ginsenoside-RD] (10 µM) | 0.0521 | 102% (inactive) |
| O[C@H]1[C@H]2[C@H](O)CCCN2C[C@H]1O [swainsonine] (10 µM) | -0.0751 | 97% (inactive) |
| C[C@]12CC[C@H]3[C@@H](CCC4=CC(=O)CC[C@@H]43)[C@@H]1CC[C@@H]2O [Nandrolone] (10 µM) | 0.24 | 89.5% (inactive) |
| Cc1nnc(-c2ccc3occ(-c4ccc([S+](C)[O-])cc4)c3c2)o1 (configuration not stated) (10 µM) | -0.00242 | 92.5% (inactive) |
| C[n+]1ccccc1C=NO [pralidoxime] (10 µM) | -0.226 | 116% (inactive) |
